# Laboratory results: the supplement of paper PMC7156485
# ± gives the standard deviation of the averaged measurements.
# Test system: TDF
# Assay: cell number relative to DMSO (% of DMSO); higher = more cells (less growth inhibition / toxicity)
# Conditions: concentration: 10 µM; 24 h
# Method in brief: (§1)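 For HCC1569 and TDF cells, compounds at 10 µM were applied for 24 h at 37 °C in triplicate in 384-well plates. Cells were fixed in 3.7% formaldehyde, stained for H1.0 and with DAPI, and imaged at ×10 over six fields per well. The endpoint, H1.0 nuclear intensity or cell number, is shown as percent of the plate control using the median of replicates. Positional effects were smoothed for HCC1569 only.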
# 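Throughout, for H1.0 immunofluorescence intensity relative to DMSO: TDF is a line of transformed human dermal fibroblasts of mesenchymal origin.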
# 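Throughout, for cell number relative to DMSO: TDF denotes transformed human dermal fibroblasts of mesenchymal origin.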
row,SMILES,cell number
1,"C#CCn1c(=O)c2c(ncn2C)n(C)c1=O [3,7-Dimethyl-I-propargylxanthine]",97.1
2,CCOC(=O)C1=CC2(CC)CCCN3CCc4c(n1c1ccccc41)C32 (configuration not stated) [Vinpocetine],106 ± 5.3
3,CC1CCC2(C(=O)O)CCC3(C)C(=CCC4C5(C)CCC(O)C(C)(C)C5CCC43C)C2C1C (configuration not stated) [Ursolic acid],101
4,COc1cc2c(cc1OC)CC(=O)N(CCCN(C)C[C@H]1Cc3cc(OC)c(OC)cc31)CC2.Cl,102
5,Cc1ccc(F)c(NC(=O)Nc2ccc(-c3cccc4[nH]nc(N)c34)cc2)c1,90.1
6,Cl.O=C(O)C1CCCN(CCC=C(c2ccccc2)c2ccccc2)C1 (configuration not stated),92.7
7,Br.COc1ccccc1N1CCN(CCCCN2C(=O)c3ccccc3C2=O)CC1 [NAN-190 hydrobromide],102
8,CCC1(O)C(=O)OCc2c1cc1n(c2=O)Cc2cc3c(CN(C)C)c(O)ccc3nc2-1.Cl (configuration not stated) [Topotecan.HCl],17.1
9,Cc1cc2c(OCC(CNC(C)(C)C)OC(=O)c3ccccc3)cccc2[nH]1 (configuration not stated) [Bopindolol],89.5
10,COc1ccc2cc1Oc1ccc(cc1)CC1c3cc(c(OC)cc3CCN1C)Oc1c(OC)c(OC)cc3c1C(C2)N(C)CC3 (configuration not stated) [Isotetrandrine],83.8
11,COc1ccc2cc(OCC3(C(=O)O)CN(C(=O)c4ccc(F)cc4)C3)ccc2c1,103
12,C[N+](C)(C)CC(O)CC(=O)[O-].Cl (racemic),120
13,NS(=O)(=O)c1cc2c(cc1Cl)NC(C1CC3C=CC1C3)NS2(=O)=O (configuration not stated) [Cyclothiazide],105
14,"Cc1ccc(OCC(O)C(C)NC(C)C)c2c1CCC2.Cl (configuration not stated) [ICI 118,551 hydrochloride]",104
15,N#Cc1cnc2cnc(NCc3cccnc3)cc2c1Nc1ccc(F)c(Cl)c1 [Tpl2 Kinase Inhibitor],74.3
16,CCCCCC(O)C=CC1C(O)CC(=O)C1CC=CCCCC(=O)O (configuration not stated) [Prostaglandin E2],102 ± 6.3
17,CCCCCC(O)C=CC1C(O)CC2CC(=CCCCC(=O)O)CC21 (configuration not stated) [Carbacyclin],99.1

# Test system: TDF
# Assay: H1.0 immunofluorescence intensity relative to DMSO (% of DMSO); higher = stronger H1.0 induction, active = 120 or more
# Conditions: concentration: 10 µM; 24 h
# Method in brief: as §1
row,SMILES,H1.0 immunofluorescence intensity
1,CN(C)[C@@H]1CCc2[nH]c3ccc(NC(=O)c4ccc(F)cc4)cc3c2C1.Cl,94.9 (inactive)
2,Cc1cc(C(C)(C)C)c(O)c(C(C)(C)C)c1,90.4 (inactive)
3,Cl.c1ccc(-n2c(C3=NCCN3)cc3ccccc32)cc1,105 (inactive)
4,Cl.N=c1ccn2c(n1)OC1C(O)C(CO)OC12 (configuration not stated) [Ancitabine hydrochloride],109 (inactive)
5,CC(N)C1CCC(C(=O)Nc2ccncc2)CC1.Cl.Cl (configuration not stated),87.3 (inactive)
6,O=C(Nc1cccc(Cl)c1)Nc1ncc(CCNc2ncnc3ccsc23)s1,103 (inactive)
7,NC(=O)c1ccc(N(C(N)=O)c2c(F)cccc2F)nc1-c1ccc(F)cc1F,94.8 (inactive)
8,CC(C)N=c1cc2n(-c3ccc(Cl)cc3)c3ccccc3nc-2cc1Nc1ccc(Cl)cc1,109 (inactive)
9,CNc1nccc(-c2cccnc2Oc2cc(C(=O)Nc3cccc(C(F)(F)F)c3)ccc2C)n1,92.9 (inactive)
10,Cl.Cl.OCCN1CCN(CCCN2c3ccccc3C=Cc3ccccc32)CC1,99.1 (inactive)
11,O=C(NCCO)c1cccc(-c2cc(Nc3ccc(OC(F)(F)F)cc3)ncn2)c1,110 (inactive)
12,CCCCNc1ncc(C(=O)NCc2ccc(-n3ccnc3)cc2)c(NC2CCC(O)CC2)n1 (configuration not stated),118 (inactive)
13,CCN(CC)CCNC(=O)c1c(C)[nH]c(C=C2C(=O)Nc3ccc(F)cc32)c1C [Sunitinib],106 (inactive)
14,CNc1cc(NS(=O)(=O)c2ccc(N)cc2)nc(NC)n1.Cl.Cl [Ro 04-6790 dihydrochoride],98.7 (inactive)
15,CCN1CCN(C(=O)NC(C(=O)NC2C(=O)N3C2SC(C)(C)C3C(=O)O)c2ccccc2)C(=O)C1=O (configuration not stated) [Piperacillin],95.4 (inactive)
16,O=c1ccc2ccc(O)c(O)c2o1 [Daphnetin],100 (inactive)
17,Cc1cccc(-c2nn(C(=S)Nc3ccccc3)cc2-c2ccnc3ccccc23)n1,82.2 (inactive)
18,O=C(Nc1cc(C(F)(F)F)cc(C(F)(F)F)c1)c1cc(Cl)ccc1O,115 (inactive)
19,CC(C)Cc1ccc(C(C)C(=O)O)cc1 (racemic),95.4 (inactive)
20,C=CCCCCCCCCC(=O)O [10-Undecenoic acid],104 (inactive)

row,SMILES,H1.0 immunofluorescence intensity
1,CC1CCN(C(=O)CC#N)CC1N(C)c1ncnc2[nH]ccc12 (configuration not stated) [Tasocitinib],89.1 (inactive)
2,O=c1c(OC2OC(C(O)CO)C(O)C2O)c(-c2ccc(O)c(O)c2)oc2cc(O)cc(O)c12 (configuration not stated) [Isoquercitrine],102 (inactive)
3,Cl.NOCC(=O)O.NOCC(=O)O [O-(Carboxymethyl)hydroxylamine hemihydrochloride],99.1 (inactive)
4,"C#CCn1c(=O)c2c(ncn2C)n(C)c1=O [3,7-Dimethyl-I-propargylxanthine]",91.6 (inactive)
5,CCOC(=O)C1=CC2(CC)CCCN3CCc4c(n1c1ccccc41)C32 (configuration not stated) [Vinpocetine],93.2 (inactive)
6,CC1CCC2(C(=O)O)CCC3(C)C(=CCC4C5(C)CCC(O)C(C)(C)C5CCC43C)C2C1C (configuration not stated) [Ursolic acid],97.5 (inactive)
7,COc1cc2c(cc1OC)CC(=O)N(CCCN(C)C[C@H]1Cc3cc(OC)c(OC)cc31)CC2.Cl,92.6 (inactive)
8,Cc1ccc(F)c(NC(=O)Nc2ccc(-c3cccc4[nH]nc(N)c34)cc2)c1,101 (inactive)
9,Cl.O=C(O)C1CCCN(CCC=C(c2ccccc2)c2ccccc2)C1 (configuration not stated),98.1 (inactive)
10,Br.COc1ccccc1N1CCN(CCCCN2C(=O)c3ccccc3C2=O)CC1 [NAN-190 hydrobromide],90.9 (inactive)
11,CCC1(O)C(=O)OCc2c1cc1n(c2=O)Cc2cc3c(CN(C)C)c(O)ccc3nc2-1.Cl (configuration not stated) [Topotecan.HCl],154 (active)
12,Cc1cc2c(OCC(CNC(C)(C)C)OC(=O)c3ccccc3)cccc2[nH]1 (configuration not stated) [Bopindolol],99 (inactive)
13,COc1ccc2cc1Oc1ccc(cc1)CC1c3cc(c(OC)cc3CCN1C)Oc1c(OC)c(OC)cc3c1C(C2)N(C)CC3 (configuration not stated) [Isotetrandrine],111 (inactive)
14,COc1ccc2cc(OCC3(C(=O)O)CN(C(=O)c4ccc(F)cc4)C3)ccc2c1,93.7 (inactive)
15,C[N+](C)(C)CC(O)CC(=O)[O-].Cl (racemic),97.1 (inactive)
16,NS(=O)(=O)c1cc2c(cc1Cl)NC(C1CC3C=CC1C3)NS2(=O)=O (configuration not stated) [Cyclothiazide],111 (inactive)
17,"Cc1ccc(OCC(O)C(C)NC(C)C)c2c1CCC2.Cl (configuration not stated) [ICI 118,551 hydrochloride]",96.9 (inactive)
18,N#Cc1cnc2cnc(NCc3cccnc3)cc2c1Nc1ccc(F)c(Cl)c1 [Tpl2 Kinase Inhibitor],92.6 (inactive)
19,CCCCCC(O)C=CC1C(O)CC(=O)C1CC=CCCCC(=O)O (configuration not stated) [Prostaglandin E2],95.7 (inactive)
20,CCCCCC(O)C=CC1C(O)CC2CC(=CCCCC(=O)O)CC21 (configuration not stated) [Carbacyclin],94.8 (inactive)
